For part of these data: Potency and affinity values are given separately. Calls of active or inactive are those of the source.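 Rule for the calls, unless noted: active = calcium signal ratio cut to more than 3 SD under the fully stimulated control mean yet still positive, in both repeats and the primary screen; inactive = the rest.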
Key:
[1] = system: TRPC4 beta (transient receptor potential cation channel C4), mouse; assay: activators of mouse TRPC4 channel, confirmation, cell-based, Fluo4 calcium, HEK293 TRPC4beta/mu-opioid, duplicates, 10 µM (AID 2426;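 active = fluorescence ratio normalized to control raised more than 50% in primary screen plus both repeat runs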;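 for activation: percent rise of integrated ratio over buffer wells lacking compound which define 0%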); conditions: Fluo4 calcium fluorescence, at 10 µM; active compounds read high
[2] = system: transient receptor potential cation channel C4 beta (TRPC4), mouse; assay: activators of mouse TRPC4 channel, confirmation, cell-based, second round, Fluo4, HEK293 TRPC4beta/mu-opioid, 1 µM (AID 2461;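 active = primary screen active and over 50% activation in each of two duplicate runs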;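 for activation: 0% = wells without test compound as baseline of integrated fluorescence ratio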); conditions: Fluo4 calcium fluorescence, at 1 µM; active compounds read high
[3] = system: TRPC4 (transient receptor potential cation channel C4 beta), mouse; assay: positive allosteric modulators of mouse TRPC4, confirmation, cell-based, second round, Fluo-4, HEK293 TRPC4beta/mu-opioid, 1 µM (AID 2554;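 active = primary screen hit whose fluorescence ratio, in both repeats, exceeds the weak agonist control mean by 3 SD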); conditions: DAMGO EC20, Fluo-4 calcium flux, at 1 µM; active compounds read high
[4] = system: TRPC4 beta (transient receptor potential cation channel C4), mouse; assay: positive allosteric modulators of mouse TRPC4, confirmation, cell-based, Fluo-4, HEK293 TRPC4beta/mu-opioid (AID 2555;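 active = primary screen hit whose calcium fluorescence ratio, in both repeats, exceeds the weak agonist control mean by 3 SD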); conditions: DAMGO EC20, Fluo-4 calcium flux, at 10 µM; active compounds read high
[5] = biological target: Short transient receptor potential channel 4 (Mus musculus) (UniProt Q9QUQ5); assay: inhibitors of mouse TRPC4 channel, confirmation, cell-based, Fluo4, HEK293 TRPC4beta/mu-opioid (AID 2636;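 active = calcium signal cut by more than 3 SD below the full-agonist control yet still positive, in both repeats and the earlier primary screen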); conditions: DAMGO, Fluo4 calcium flux, at 10 µM; active compounds read high
Short transient receptor potential channel 4 (Mus musculus), sequence (Q9QUQ5 whole entry, looked up): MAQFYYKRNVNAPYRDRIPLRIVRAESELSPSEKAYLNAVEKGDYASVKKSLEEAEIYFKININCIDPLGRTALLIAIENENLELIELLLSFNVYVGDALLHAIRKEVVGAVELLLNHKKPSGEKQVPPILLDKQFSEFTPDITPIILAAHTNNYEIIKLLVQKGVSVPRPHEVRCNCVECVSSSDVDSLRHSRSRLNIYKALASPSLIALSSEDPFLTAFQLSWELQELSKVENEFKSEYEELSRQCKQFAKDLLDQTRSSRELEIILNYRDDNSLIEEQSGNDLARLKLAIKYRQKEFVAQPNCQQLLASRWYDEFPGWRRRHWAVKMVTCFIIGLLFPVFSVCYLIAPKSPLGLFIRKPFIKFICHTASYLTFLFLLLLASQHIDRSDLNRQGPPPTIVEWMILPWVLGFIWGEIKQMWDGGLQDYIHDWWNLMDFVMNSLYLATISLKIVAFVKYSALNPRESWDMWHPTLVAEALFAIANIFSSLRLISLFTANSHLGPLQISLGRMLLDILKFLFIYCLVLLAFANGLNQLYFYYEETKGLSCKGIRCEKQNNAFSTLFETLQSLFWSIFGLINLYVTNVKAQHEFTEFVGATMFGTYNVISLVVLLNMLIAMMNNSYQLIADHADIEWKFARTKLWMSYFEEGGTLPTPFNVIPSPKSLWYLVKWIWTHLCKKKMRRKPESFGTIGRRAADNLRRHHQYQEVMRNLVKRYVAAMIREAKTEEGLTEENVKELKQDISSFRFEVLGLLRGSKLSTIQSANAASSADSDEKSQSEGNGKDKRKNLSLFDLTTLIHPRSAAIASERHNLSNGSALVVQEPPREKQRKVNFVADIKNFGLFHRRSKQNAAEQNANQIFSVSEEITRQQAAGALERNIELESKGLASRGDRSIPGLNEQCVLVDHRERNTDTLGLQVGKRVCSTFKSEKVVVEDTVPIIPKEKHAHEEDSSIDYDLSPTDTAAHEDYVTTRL

[6] = biological target: Short transient receptor potential channel 4 (Mus musculus) (UniProt Q9QUQ5); assay: inhibitors of mouse TRPC4 channel, confirmation, cell-based, second round, Fluo4, HEK293 TRPC4beta/mu-opioid, 1 µM (AID 2637); conditions: Fluo4 calcium flux, DAMGO, at 1 µM; active compounds read high
[7] = biological target: Short transient receptor potential channel 4 (Mus musculus) (UniProt Q9QUQ5); assay: TRPC4 positive allosteric modulators, dose response, cell-based, HEK293 TRPC4/mu-opioid, Fluo-4 calcium, EC20 DAMGO (AID 434941;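 active = earlier screen potentiator hit that boosts the TRPC4 ion channel at some dose, with a dose response; inactive = no potentiation, no dose response, or not a prior hit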;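 note: calcium entry triggered by an EC20 dose of DAMGO at the co-expressed mu-opioid receptor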); conditions: HEK293 TRPC4/mu-opioid cells, Fluo-4 calcium fluorescence; series mostly up to 20 µM
[8] = biological target: Short transient receptor potential channel 4 (Mus musculus) (UniProt Q9QUQ5); assay: mouse TRPC4 channel inhibitors, dose response, cell-based, HEK293 TRPC4/mu-opioid, Fluo-4 calcium (AID 434942;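 active = primary screen inhibitor hit that blocks the TRPC4 channel at some tested dose, yielding a dose curve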); conditions: HEK293 TRPC4/mu-opioid cells, DAMGO-evoked Fluo-4 calcium ratio; series mostly up to 20 µM
[9] = biological target: Short transient receptor potential channel 6 (Mus musculus) (UniProt Q61143); assay: inhibition of mouse TRPC6 channel, confirmation, selectivity assay for TRPC4 inhibitor project, cell-based, HEK293, membrane potential dye, duplicate (AID 434948;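 active = active in primary screen and both duplicates, each dropping signal beyond three positive-control SD with fluorescence still positive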); conditions: HEK293 TRPC6, membrane potential dye fluorescence, at 10 µM; inhibition: active compounds read high, stimulated with maximal-effect acetylcholine unless noted; outcome: stimulated with maximal-effect acetylcholine unless noted
Short transient receptor potential channel 6 (Mus musculus), sequence (Q61143 whole entry, looked up): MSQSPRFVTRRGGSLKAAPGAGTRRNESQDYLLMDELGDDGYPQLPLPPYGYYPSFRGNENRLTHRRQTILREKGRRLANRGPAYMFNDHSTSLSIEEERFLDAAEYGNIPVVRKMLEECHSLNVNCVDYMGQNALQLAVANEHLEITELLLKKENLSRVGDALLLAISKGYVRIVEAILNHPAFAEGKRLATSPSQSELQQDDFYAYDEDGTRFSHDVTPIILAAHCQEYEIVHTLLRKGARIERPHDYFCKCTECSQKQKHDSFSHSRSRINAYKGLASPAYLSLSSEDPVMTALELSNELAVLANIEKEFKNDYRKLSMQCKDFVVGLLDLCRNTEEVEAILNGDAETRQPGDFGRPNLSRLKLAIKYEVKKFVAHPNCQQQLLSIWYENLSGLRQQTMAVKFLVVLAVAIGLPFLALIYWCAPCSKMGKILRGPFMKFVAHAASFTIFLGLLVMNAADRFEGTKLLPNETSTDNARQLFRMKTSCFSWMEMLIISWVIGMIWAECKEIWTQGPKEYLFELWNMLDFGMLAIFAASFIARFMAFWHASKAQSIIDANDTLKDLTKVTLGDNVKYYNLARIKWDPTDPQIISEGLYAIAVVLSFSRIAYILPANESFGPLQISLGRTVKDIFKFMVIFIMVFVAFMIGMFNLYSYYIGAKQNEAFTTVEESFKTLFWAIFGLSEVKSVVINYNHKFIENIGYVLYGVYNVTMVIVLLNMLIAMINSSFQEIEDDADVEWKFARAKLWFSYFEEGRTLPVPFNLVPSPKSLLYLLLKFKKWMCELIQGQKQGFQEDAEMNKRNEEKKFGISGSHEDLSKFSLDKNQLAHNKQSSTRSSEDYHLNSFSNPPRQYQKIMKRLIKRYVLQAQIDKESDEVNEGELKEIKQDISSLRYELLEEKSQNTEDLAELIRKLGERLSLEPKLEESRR

[10] = biological target: Short transient receptor potential channel 6 (Mus musculus) (UniProt Q61143); assay: activation of mouse TRPC6 channel, confirmation, selectivity assay for TRPC4 activator project, cell-based, HEK293, membrane potential dye, duplicate (AID 434950;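 active = membrane potential signal rise above negative control mean plus 3 SD in both duplicates, also active in the earlier TRPC4 screen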;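 for activation: 0% = buffer only wells and 100% = acetylcholine maximal-effect wells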); conditions: HEK293 TRPC6, membrane potential fluorescence, at 10 µM; active compounds read high
[11] = biological target: Short transient receptor potential channel 6 (Mus musculus) (UniProt Q61143); assay: TRPC6 potentiation by TRPC4 potentiator hits, confirmation, selectivity assay for TRPC4 potentiator project, HEK293 cells, membrane potential dye, duplicate (AID 434952;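 active = compound raising the membrane signal above positive-control mean plus 3 SD in both repeats, and a primary screen hit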); conditions: HEK293 TRPC6, membrane potential dye fluorescence, at 10 µM; maximal acetylcholine added after compound unless noted
[12] = biological target: Short transient receptor potential channel 4 (Mus musculus) (UniProt Q9QUQ5); assay: calcium flux activators in TRPC4/5HT1a cells, counter-screen for TRPC4 activator project, cell-based, second counter screen, HEK293 TRPC4/5HT1a, Fluo-4 (AID 434977;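 active = calcium signal rise above buffer-control mean plus 5 SD in both duplicates, and also a hit in the primary screen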;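 for activation: plate controls were assay buffer for no effect and maximal serotonin response for full effect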); conditions: Fluo-4 calcium flux, at 10 µM; active compounds read high
[13] = calcium flux inhibitors in TRPC4/5HT1a cells, confirmation, counter-screen for TRPC4 inhibitor project, cell-based, second counter screen, HEK293 TRPC4/5HT1a, Fluo-4 (AID 434978;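 active = primary screen active whose calcium signal fell more than 3 SD beyond the full-serotonin control mean in both duplicate plates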;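 note: serotonin given first at submaximal then at maximal dose after compound preincubation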); conditions: Fluo-4 calcium flux, at 10 µM; inhibition: active compounds read high, serotonin added to trigger calcium flux unless noted; outcome: serotonin added to trigger calcium flux unless noted
[14] = system: TRPC4 (mouse), co-expressed with 5HT1a in HEK293; assay: calcium flux potentiators in TRPC4/5HT1a cells, confirmation, counter-screen for TRPC4 potentiator project, cell-based, second counter screen, HEK293 TRPC4/5HT1a, Fluo-4 (AID 434979;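 active = signal rise over 3 SD above mean of control wells given weak agonist, in both repeats and first screen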); conditions: Fluo-4 calcium flux, at 10 µM; outcome: serotonin added at its EC20 dose unless noted; potentiation: active compounds read high, serotonin added at its EC20 dose unless noted
[15] = calcium flux activation in mu-opioid HEK293 cells, confirmation, counter-screen for TRPC4 activator project, cell-based, HEK293 mu-opioid receptor line (AID 449723;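 active = hit in primary screen, with calcium signal over 5 SD above buffer well mean in both duplicates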;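 note: counter screen cells carry the mu-opioid receptor alone and lack TRPC4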); conditions: Fluo-4 calcium fluorescence, at 10 µM; active compounds read high
[16] = calcium flux enhancement in mu-opioid HEK293 cells, confirmation, counter-screen for TRPC4 allosteric potentiator project, cell-based, HEK293 mu-opioid receptor line (AID 449724;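 active = calcium signal rise more than 3 SD above the low-dose agonist control mean, in both duplicate plates and the primary screen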); conditions: Fluo-4 calcium flux, at 10 µM; compound added before EC20 DAMGO stimulus unless noted

NC(N)=N/N=C/c1ccc(N(c2ccccc2)c2ccccc2)cc1
inactive: outcome [2] | outcome [3] | outcome [4] | outcome [5] | outcome [6] | outcome [7] | outcome [8] | outcome [9] | outcome [10] | outcome [11] | outcome [13] | outcome [14] | outcome [16]
active: activation [1] 60% | activation [12] 48.2% | activation [15] 20.3%

COc1ccc(CCNCc2ccc(SC)cc2)cc1
active: activation [1] 122% | activation [10] 65.5% | activation [12] 21.7%
inactive: outcome [2] | outcome [3] | outcome [4] | outcome [5] | outcome [6] | outcome [7] | outcome [8] | outcome [9] inactive [setting not given] | outcome [11] inactive [setting not given] | outcome [13] inactive [setting not given] | outcome [14] inactive [setting not given] | outcome [15] | outcome [16] inactive [setting not given]

Cc1ccc(-n2cc(CNC(C)Cc3cnccn3)c(-c3cccc(C)c3)n2)cc1 (stereo not given)
inactive: outcome [2] | outcome [3] | outcome [4] | outcome [5] | outcome [6] | outcome [7] | outcome [8] | outcome [9] | outcome [11] | outcome [12] | outcome [13] | outcome [14] | outcome [15] | outcome [16]
active: activation [1] 146% | activation [10] 42.5%

CCc1n[nH]c(CCN)n1
active: activation [1] 178% | activation [12] 48.7%
inactive: outcome [2] | outcome [3] | outcome [4] | outcome [5] | outcome [6] | outcome [7] | outcome [8] | outcome [9] | outcome [10] | outcome [11] | outcome [13] | outcome [14] | outcome [15] | outcome [16]

COc1cc(C)c(CNCCc2c[nH]c3ccccc23)cc1C
inactive: outcome [2] | outcome [3] | outcome [4] | outcome [5] | outcome [6] | outcome [7] | outcome [8] | outcome [9] | outcome [11] | outcome [13] | outcome [14] | outcome [16]
active: activation [1] 165% | activation [10] 54.5% | activation [12] 74.2% | activation [15] 12.8%

Cc1cc(-c2ccccc2)cc(C)[n+]1Cc1ccccc1
inactive: outcome [2] | outcome [3] | outcome [4] | outcome [5] | outcome [6] | outcome [7] | outcome [8] | outcome [9] | outcome [10] | outcome [11] | outcome [12] | outcome [13] | outcome [14] | outcome [15] | outcome [16]
active: activation [1] 142%

CNCCc1nc(N)n[nH]1
inactive: outcome [3] | outcome [4] | outcome [5] | outcome [6] | outcome [7] | outcome [8] | outcome [9] | outcome [10] | outcome [11] | outcome [13] | outcome [14] | outcome [15] | outcome [16]
active: activation [1] 160% | activation [2] 172% | activation [12] 146%

Cc1nc2ccccn2c1P(=S)(N1CCCCC1)N1CCCCC1
inactive: outcome [2] | outcome [3] | outcome [4] | outcome [5] | outcome [6] | outcome [7] | outcome [8] | outcome [9] | outcome [11] | outcome [13] | outcome [14] | outcome [16]
active: activation [1] 88% | activation [10] 88% | activation [12] 87.7% | activation [15] 74.7%

O=[N+]([O-])c1ccc(N2CCNCC2)c(Cl)c1
active: potentiation [3] 26% | potentiation [4] 28% | activation [12] 5.58%
inactive: outcome [1] | outcome [2] | outcome [5] | outcome [6] | outcome [7] | outcome [8] | outcome [9] | outcome [10] | outcome [11] | outcome [13] | outcome [14] | outcome [15] | outcome [16]

Fc1cccc(C2NCCc3[nH]cnc32)c1 (stereo not given)
active: activation [1] 201% | activation [12] 53.4%
inactive: outcome [2] | outcome [3] | outcome [4] | outcome [5] | outcome [6] | outcome [7] | outcome [8] | outcome [9] | outcome [10] | outcome [11] | outcome [13] | outcome [14] | outcome [15] | outcome [16]

COc1ccc(C(CNC(=O)Cc2ccc(Cl)c(Cl)c2)N(C)C)cc1 (stereo not given)
inactive: outcome [3] | outcome [4] | outcome [5] | outcome [6] | outcome [7] | outcome [8] | outcome [9] | outcome [11] | outcome [12] | outcome [13] | outcome [14] | outcome [15] | outcome [16]
active: activation [1] 120% | activation [2] 95% | activation [10] 40.5%

O=C(c1ccc2c3c(cccc13)CC2)C1CCCN(CC2CC2)C1 (stereo not given)
inactive: outcome [3] | outcome [4] | outcome [5] | outcome [6] | outcome [7] | outcome [8] | outcome [9] | outcome [11] | outcome [13] | outcome [14] | outcome [15] | outcome [16]
active: activation [1] 164% | activation [2] 79% | activation [10] 75.5% | activation [12] 61.9%

Cc1ccc(C)c(NC(=S)NCCc2cnc[nH]2)c1
active: activation [1] 137% | activation [12] 69.3%
inactive: outcome [2] | outcome [3] | outcome [4] | outcome [5] | outcome [6] | outcome [7] | outcome [8] | outcome [9] | outcome [10] | outcome [11] | outcome [13] | outcome [14] | outcome [15] | outcome [16]

C[C@H]1OC[C@@H](C[N+](C)(C)C)O1
inactive: outcome [3] | outcome [4] | outcome [5] | outcome [6] | outcome [7] | outcome [8] | outcome [9] | outcome [11] | outcome [13] | outcome [14] | outcome [16]
active: activation [1] 152% | activation [2] 99% | activation [10] 96% | activation [12] 85% | activation [15] 87.7%

CCC(=O)C(CCN1CCOCC1)(c1ccccc1)c1ccccc1
inactive: outcome [3] | outcome [4] | outcome [5] | outcome [6] | outcome [7] | outcome [8] | outcome [9] inactive [setting not given] | outcome [11] inactive [setting not given] | outcome [13] inactive [setting not given] | outcome [14] inactive [setting not given] | outcome [15] | outcome [16] inactive [setting not given]
active: activation [1] 289% | activation [2] 164% | activation [10] 69% | activation [12] 5.98%
